# Source: PubChem BioAssay (NCI)
# Compounds without any hit were thinned out: in the full panel of roughly 83,000, 20% have a hit.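 Percent growth is the endpoint: 0 to 100 indicates growth inhibition (40 means 60% inhibition), 0 means no net growth, and negative values indicate cell death.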 Values without a mark were called inactive. Activity calls are given as the source filed them. How the source made its calls: active means growth percent below 10; inactive means the rest.
# How the values were obtained:
# Assay in all cases: NCI-60 one-dose screen, 48 h (100 = growth as untreated, 0 = no growth, -100 = all killed)
# Conditions in all cases: 10 µM unless noted
# SK-MEL-2 melanoma = system: SK-MEL-2 melanoma
# EKVX NSCLC = system: EKVX NSCLC
# SN12C renal = system: SN12C renal
# UO-31 renal = system: UO-31 renal
# TK-10 renal = system: TK-10 renal
# ACHN renal = system: ACHN renal
# CAKI-1 renal = system: CAKI-1 renal
# A498 renal = system: A498 renal
# CCRF-CEM leukemia = system: CCRF-CEM leukemia
# MOLT-4 leukemia = system: MOLT-4 leukemia
Structure (SMILES),growth (SK-MEL-2 melanoma),growth (EKVX NSCLC),growth (SN12C renal),growth (UO-31 renal),growth (TK-10 renal),growth (ACHN renal),growth (CAKI-1 renal),growth (A498 renal),growth (CCRF-CEM leukemia),growth (MOLT-4 leukemia)
CC(NC(=O)Oc1cccc2ccccc12)c1ccccc1 (stereo not given),107%,107%,97.4%,61.1%,105%,98.9%,121%,106%,72%,68.9%
O=C1C=CC(=O)N1c1ccccn1,109%,118%,96.2%,97.1%,113%,97.4%,104%,95.8%,105%,66.6%
COc1cc2c(cc1OC)C(=O)/C(=C/c1cccc(OCC(=O)c3ccccc3)c1)C2,44.1%,94.4%,88.8%,-19.2% (active),122%,96.9%,93.4%,103%,38%,55.3%
CS(=O)(=O)N1CCN(Cc2cc3nc(-c4cccc5[nH]ncc45)nc(N4CCOCC4)c3s2)CC1 (tested in a mixture with another compound),33.4%,16.7%,17%,-12.9% (active),20.5%,12.2%,-1.96% (active),-62.1% (active),20.9%,8.77% (active)
O=C(C(=O)c1cc(Br)ccc1O)c1cc(Br)ccc1O,28.4%,88.2%,59.4%,24.8%,61.4%,55.8%,50%,93.5%,53.2%,37.6%
C[C@@H]1C[C@@H]([C@@H](CC2CC(=O)NC(=O)C2)OC(=O)CC(=O)c2ccccc2)C(=O)[C@@H](C)C1,12.5%,11.4%,8.23% (active),-10.2% (active),3.61% (active),7.54% (active),-2.54% (active),16.7%,15.4%,9.81% (active)
Cc1ccc2nc(SCC(=O)Nc3ccc(-c4nc5ccccc5s4)c(Cl)c3)[nH]c2c1,105%,119%,107%,95%,109%,106%,105%,105%,103%,99.8%
Nc1ccc(Oc2c(F)c(F)c(Oc3ccc(N)cc3)c(F)c2F)cc1,17.5%,105%,103%,63.6%,101%,93.5%,95.6%,111%,78.2%,79.3%
Cc1cccc2nnc(-c3ccccc3)n12,99.1%,103%,93.7%,85.1%,98.1%,105%,105%,96%,99.3%,93.2%
NC(=N\N=C/Cc1ccccc1)/C(N)=N\N=C\Cc1ccccc1,108%,110%,102%,91.2%,110%,94.8%,102%,90.1%,95.8%,100%
O=C(C(=O)N1CCOCC1)c1cn(CCCn2cc(C(=O)C(=O)N3CCOCC3)c3ccccc32)c2ccccc12,100%,104%,96.3%,75.3%,97.6%,100%,104%,134%,-13.1% (active),104%
O=C(O)c1ccc2cccnc2c1O,4.77% (active),18.8%,7.06% (active),-5.79% (active),13.2%,7.69% (active),4.24% (active),13.6%,10.3%,11.2%
Cc1cc(Cl)ccc1Nc1nc(C(F)(F)F)ccc1C(=O)N/N=C/c1ccc(Cl)cc1,-20.6% (active),3.77% (active),4.31% (active),-43.3% (active),9.18% (active),-1.46% (active),-23.1% (active),-21.1% (active),-18.8% (active),-20.1% (active)
COCCCNS(=O)(=O)c1ncnc2nc[nH]c12,147%,101%,114%,96.9%,140%,118%,101%,87%,101%,102%
O=C(Nc1cccc(Cl)c1)Nc1cccc(Cl)c1,114%,72.5%,85.2%,72.7%,74.3%,59.2%,78.2%,59.5%,38.8%,51.6%
O=c1[nH]cc(Nc2cc(Cl)c3nonc3c2[N+](=O)[O-])c(=O)[nH]1,20%,34%,107%,89.3%,125%,92.9%,27%,93.8%,106%,91.1%
C[C@H]1C(=O)N2c3ccccc3[C@@]3(O)C[C@@H](n4cnc5ccccc5c4=O)C(=O)N1[C@@H]23,19.2%,103%,120%,86.5%,109%,104%,99.2%,121%,95%,105%
Cc1ncc(C(=O)Nc2ccc(CN3CCN(C)CC3)c(C(F)(F)F)c2)cc1C#Cc1cncc2ncccc12,14.5%,78.3%,50.6%,1.39% (active),82.6%,26.8%,50%,-4.12% (active),66.7%,41.6%
O=C(COc1ccc(/C=C2\Oc3ccc4ccccc4c3C2=O)cc1)c1ccc(Cl)cc1,73.8%,103%,98.9%,5.25% (active),114%,107%,98.8%,155%,-26.9% (active),33.8%
Cc1ccc2c(c1)C(=O)/C(=C\Nc1ccc(C(N)=O)cc1)C(O)O2 (stereo not given),77.4%,97.8%,136%,79.3%,120%,104%,82.3%,115%,78.3%,80.6%
Oc1ccc(/C=N/Nc2nc3ccccc3s2)c(O)c1,24%,43.2%,49.9%,10.2%,22.9%,23.2%,12.3%,77.9%,27.1%,18.8%
O=[N+]([O-])c1cc([N+](=O)[O-])c(N2CCCC2)cc1NN=C(c1ccc(O)cc1)c1ccc(O)cc1,-47.6% (active),90.5%,128%,-78.1% (active),131%,46.9%,91.9%,122%,55.3%,57.3%
O=C(/C=C/c1ccc([N+](=O)[O-])cc1)c1ccc2c3c(cccc13)CC2,-24.8% (active),87.3%,89.8%,19.2%,107%,99.1%,72.1%,-63.2% (active),35.5%,62.7%
Cc1ccc(OCC(=O)Nc2ccc(Oc3ccccc3)cc2)c([N+](=O)[O-])n1,30.9%,89.5%,68.5%,-38.4% (active),92.2%,101%,84.3%,107%,88%,81.8%
COc1ccc2ncccc2c1Cc1c(OC)ccc2ncccc12,75.6%,85.4%,89.4%,55.6%,89.2%,86.1%,57.6%,60.4%,70.7%,57.9%
O=c1c2ccccc2c2nccn2c2cc(Cl)ccc12,81.5%,83.2%,112%,70.7%,137%,138%,75.2%,77.9%,34%,-54.9% (active)
O=C(/C=C(\Nc1ccccc1)c1ccccc1)c1cn(-c2ccc([N+](=O)[O-])cc2)nn1,5.29% (active),100%,104%,69%,118%,94.6%,108%,96.2%,71.4%,64.3%
